Viability increase data for 16 molecules are collected here from PubChem BioAssay.

Values without a mark were called inactive.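 The calls were made as follows: active = viability increase at or above a cutoff of the median across tested compounds plus 3 SD (cut at about 8.5% in these data, passing the limit was not always enough); inconclusive = some gains above the cutoff, reason not given; inactive = the rest.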

This assay can be described thus: viability gain of MRP-1-high H69AR cells under doxorubicin, pilot screen, MRP-1 activator project, CellTiter-Glo, duplicate (AID 807).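 Also: compound pretreatment 18-22 h then 72 h combined with doxorubicin; 0% = doxorubicin alone and 100% = vehicle without doxorubicin.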 As to conditions: H69AR viability with doxorubicin, CellTiter-Glo luminescence; at 10 µM; stronger effect = higher value. A general note: ATP-based viability assays read luminescence as a measure of living cells.
`CCOC(=O)C1CCN(C(=O)CN(c2ccc(Cl)c(C(F)(F)F)c2)S(C)(=O)=O)CC1`: the viability increase is -3.24%. In the case of `CCOc1ccccc1C(=O)Nc1cc(=O)n(C)c(=O)n1C`, the viability increase was -0.06%. As for `Cc1ccc(-c2cc3nc4c(c(=O)n3[nH]2)CCCC4)cc1`, the figure is -0.73%; as for `CCOC(=O)C(C)Sc1nnc(Cc2cc(=O)[nH]c(=O)[nH]2)n1-c1ccc(Cl)cc1` (stereo unspecified), 0.97%; as for `c1nc(NCC2CCCO2)c2[nH]cnc2n1` (stereo unspecified), 0.98%.

For `O=C(Nc1ccc(Cl)cn1)c1cccnc1`, the viability increase is -4.65%.

`O=C1c2ccccc2C(=O)N1C/C=C/CN1C(=O)c2ccccc2C1=O`: the viability increase is -1.04%. For `O=c1oc2c3c4c(cc2cc1-c1nc2ccccc2[nH]1)CCCN4CCC3`, the viability increase was -5.62%. Take `CCCCC(=O)NCCc1cc2c(C)ccc(C)c2[nH]c1=O`: the viability increase is 0.28%. As for `O=C(NCc1ccc(F)cc1)c1cc2ccccn2n1`, the figure is -0.54%; as for `COc1cccc(C2C3=C(N=C4SCC(=O)N42)c2ccccc2CC3)c1OC` (stereo unspecified), -1.55%; as for `CCOC(=O)N1CCC(c2cc(=O)n3[nH]c(C)c(-c4ccc(F)cc4)c3n2)CC1`, 0.52%. As for `C=CCn1c(=O)n(CCOC)c(=O)c2sc3ccccc3c21`, the figure is -4.03%.

Consider `Cc1ccc2cc(CCNC(=O)C(C)C)c(=O)[nH]c2c1C`, for which the viability increase is -0.61%. With `COc1ccc(S(=O)(=O)N2CCCC2C(=O)Nc2ccc(O)cc2)cc1` (stereo unspecified), the viability increase is -0.78%. As for `Cc1cccc(-n2ncc3c(NCc4cccnc4)ncnc32)c1`, the figure is -0.52%.
